Assay outcomes deposited in PubChem by The Scripps Research Institute Molecular Screening Center.
The list is not random: actives were taken first. Their share in the collection is about 4.5%.
ssDAF12 agonist = activators of S. stercoralis DAF-12 nuclear receptor; HEK293 ssDAF-12/GRIP1 lit1-tk-luc reporter, luminescence; % of 3 µM dafachronic acid response; activation, % at 6.8 µM; 370,000 tested, 1% active; AID 652126;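 active = activation above the mean over all tested compounds plus 3 SD, cut at about 0.9% in these data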;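 note: 0% = DMSO-only wells and 100% = 3 µM delta7-dafachronic acid wells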
FXN GAA850 act = increases GAA850 frataxin promoter reporter activity | HEK293 lucGAA850 FXN promoter luciferase reporter, 24 h; percent of 10 µM SAHA response | 360,000 tested, 0.56% active | AID 540364 | activation, % at 6 µM;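 active = activation above the average of all compounds screened plus 3 SD, cutoff fixed separately per campaign, cut at about 7.5% in these data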;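 note: 0% = DMSO wells and 100% = 10 µM SAHA wells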
DAX1 inh-1 = NR0B1 (DAX1) inhibition; inhibition, % at 6.75 µM; P51843; HEK293 Gal4-DAX1 luciferase reporter, luminescence; 340,000 tested, 0.99% active;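 active = inhibition above the mean over all tested compounds plus 3 SD, cut at about 4.2% in these data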;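 note: 0% = DAX1-transfected cells with DMSO and 100% = empty-vector control cells with DMSO; inhibition shows as a rise in luminescence from relieved DAX1 repression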
Target sequence (P51843 207-470 limits assumed): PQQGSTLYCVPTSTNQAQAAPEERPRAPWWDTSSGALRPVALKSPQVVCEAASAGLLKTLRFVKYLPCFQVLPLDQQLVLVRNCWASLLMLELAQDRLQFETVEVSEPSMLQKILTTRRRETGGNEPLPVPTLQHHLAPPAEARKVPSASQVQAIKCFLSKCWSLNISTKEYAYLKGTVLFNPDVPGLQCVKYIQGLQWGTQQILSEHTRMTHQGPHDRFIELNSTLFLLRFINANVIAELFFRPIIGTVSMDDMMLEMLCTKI
hgDAF12 agonist = hgDAF-12 agonism, primary luciferase screen. HEK293 GAL4-hgDAF12 UAS-luciferase reporter, agonist luminescence; normalized to butyrate control. activation, % at 6.8 µM. 370,000 tested, 1.8% active. AID 687014;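 active = activation above a cutoff set at the mean of all screened compounds plus 3 SD, cut at about 10% in these data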;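 note: 0% = DMSO wells and 100% = sodium butyrate wells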
hcDAF12 agonist = activators of H. contortus DAF-12 nuclear receptor. HEK293 hcDAF-12 lit1-tk-luc reporter, luminescence; 0% DMSO, 100% Δ7-dafachronic acid. activation, % at 6.8 µM. 370,000 tested, 1.4% active. AID 652067;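 active = activation above the mean of all tested compounds plus 3 SD, cut at about 5.5% in these data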;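 note: 100% = response to 3 µM Δ7-dafachronic acid high control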
DAX1 inh-2 = inhibitors of DAX1 repression of SF-1 activated StAR promoter; HEK293T StAR-luciferase reporter, SF-1/DAX-1 repression relief; inhibition, % at 6.8 µM; 370,000 tested, 1.1% active; AID 652010;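 active = inhibition above the mean over all tested compounds plus 3 SD, cut at about 3.6% in these data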;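 note: 0% = DAX-1 cells with DMSO and 100% = cells lacking DAX-1 with DMSO; higher inhibition means more luminescence from relief of DAX-1 repression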
GAA30 counter = activates GAA30 frataxin promoter, counter-screen for GAA850 activators | shares compounds with FXN GAA850 act | HEK293 lucGAA30 FXN promoter luciferase, 24 h; DMSO = 0%, 5 µM ipriflavone = 100% | activation, % at 6 µM | 1,900 tested, 66% active | AID 588350;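 active = mean activation above the mean of solvent-only control wells plus 3 SD, cut at about 22% in these data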;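 note: counterscreen of GAA850 promoter hits where activity marks nonselective or luminescence artifacts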
FXN GAA850 conf = confirmation of GAA850 frataxin (FXN) promoter activators; AID 588351; activation, % at 6 µM; HEK293 lucGAA850 FXN promoter luciferase reporter, 24 h; 100% = activation by SAHA; 1,900 tested, 86% active; shares compounds with FXN GAA850 act;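 active = mean activation above a set limit taken from the primary screen, cut at about 8% in these data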;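 note: 0% = DMSO wells and 100% = 10 µM SAHA wells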
Active calls of the source: *.

Screening O=C1[C@H]2[C@@H](c3ccc(Cl)cc3)N3C(=O)N(c4cccc(Cl)c4)C(=O)[C@@]3(Cc3ccccc3)[C@H]2C(=O)N1C1CCCCC1 returned ssDAF12 agonist -2, FXN GAA850 act 8.2*, DAX1 inh-1 1, hgDAF12 agonist -1, hcDAF12 agonist 0, DAX1 inh-2 0, GAA30 counter -10 and FXN GAA850 conf 0.
O=C(CNC(=O)c1cccc(S(=O)(=O)N2CCc3ccccc32)c1)Nc1ccc(F)c(F)c1F was read as ssDAF12 agonist -1, FXN GAA850 act -5, DAX1 inh-1 -1, hgDAF12 agonist -6, hcDAF12 agonist -1 and DAX1 inh-2 -1.
CN1CCN(c2nc3ccccc3nc2NS(=O)(=O)c2ccc(Br)cc2)CC1 was read as ssDAF12 agonist 0, FXN GAA850 act 0, DAX1 inh-1 0, hgDAF12 agonist 1, hcDAF12 agonist 1 and DAX1 inh-2 -1.
Screening Nc1c(C(=O)N2CCN(CCc3ccccc3)CC2)cnn1-c1ccccc1 returned ssDAF12 agonist 0, hgDAF12 agonist -1, hcDAF12 agonist 0 and DAX1 inh-2 0.
For COc1ccc(-c2cn3cc([N+](=O)[O-])ccc3n2)cc1OC the results were ssDAF12 agonist -2, FXN GAA850 act 1, DAX1 inh-1 3, hgDAF12 agonist 8, hcDAF12 agonist -1 and DAX1 inh-2 0.
For CCS(=O)(=O)Nc1cc2c3c(c1)CCC(=O)N3CCC2 the results were ssDAF12 agonist -1, FXN GAA850 act 2, DAX1 inh-1 1, hgDAF12 agonist 1, hcDAF12 agonist 1 and DAX1 inh-2 1.
Screening CCn1c2ccccc2c2nnc(SCCN3CCCCC3)nc21 returned ssDAF12 agonist -1, FXN GAA850 act 3, DAX1 inh-1 1, hgDAF12 agonist 0, hcDAF12 agonist 2 and DAX1 inh-2 0.
`COc1cc(CNc2ccc3[nH]c(=O)[nH]c3c2)ccc1OCc1ccccc1F` gave ssDAF12 agonist 0, FXN GAA850 act 7.7*, DAX1 inh-1 0, hgDAF12 agonist -1, hcDAF12 agonist -2, DAX1 inh-2 -1, GAA30 counter 33* and FXN GAA850 conf 20*.
COc1ccc(Nc2nc(N)nc(CSC(=S)N3CCCCC3)n2)cc1 was read as ssDAF12 agonist -1, FXN GAA850 act 8.2*, DAX1 inh-1 4, hgDAF12 agonist 8, hcDAF12 agonist 0, DAX1 inh-2 0, GAA30 counter 69* and FXN GAA850 conf 23*.
For Cc1cc(Cl)ccc1OCC(=O)N1CCCN(C(=O)COc2ccc(Cl)cc2C)CC1 the results were ssDAF12 agonist -2, FXN GAA850 act 9.4*, DAX1 inh-1 -2, hgDAF12 agonist -1, hcDAF12 agonist 0, DAX1 inh-2 -1, GAA30 counter 11 and FXN GAA850 conf 7.
Screening O=C(NCC1CCN(C(=O)C(=O)c2cccs2)CC1)c1ccc2c(c1)CCO2 returned ssDAF12 agonist -1, hgDAF12 agonist 1, hcDAF12 agonist -1 and DAX1 inh-2 0.
`CC1(C)CC(=O)C=C(c2cccc3c2oc2ccccc23)C1` gave ssDAF12 agonist -1, FXN GAA850 act 9.6*, DAX1 inh-1 1, hgDAF12 agonist 5, hcDAF12 agonist 0, DAX1 inh-2 0, GAA30 counter 61* and FXN GAA850 conf 26*.
Screening COc1cccc(NC(=O)N2CCCC2C(=O)NCc2ccc(Cl)cc2)c1 (stereo unspecified) returned ssDAF12 agonist -1, FXN GAA850 act -2, DAX1 inh-1 0, hgDAF12 agonist -1, hcDAF12 agonist 0 and DAX1 inh-2 0.
